Results published in PubChem BioAssay (NCATS).
Inconclusive results are not listed. Where a call stands in place of a potency, no number is given. Active and inactive are the calls of the source. Calls come from the whole dose curve; as a rule, active = well fitted inhibition curve with a large enough effect; inconclusive = small, poorly fitted or top-dose-only effect; inactive = flat fitted curve, though single readings scatter.

These compounds were tested against Luciferin 4-monooxygenase (Photinus pyralis) (UniProt P08659) (assay: Biochemical firefly luciferase enzyme assay for NPC (AID 624030; note: nearly all actives have a fitted effect of over 70% in size)). Settings: purified P. pyralis luciferase, luminescence, 5 min; series mostly up to 58.6 µM.
Sequence of Luciferin 4-monooxygenase (Photinus pyralis) (P08659 whole entry, looked up): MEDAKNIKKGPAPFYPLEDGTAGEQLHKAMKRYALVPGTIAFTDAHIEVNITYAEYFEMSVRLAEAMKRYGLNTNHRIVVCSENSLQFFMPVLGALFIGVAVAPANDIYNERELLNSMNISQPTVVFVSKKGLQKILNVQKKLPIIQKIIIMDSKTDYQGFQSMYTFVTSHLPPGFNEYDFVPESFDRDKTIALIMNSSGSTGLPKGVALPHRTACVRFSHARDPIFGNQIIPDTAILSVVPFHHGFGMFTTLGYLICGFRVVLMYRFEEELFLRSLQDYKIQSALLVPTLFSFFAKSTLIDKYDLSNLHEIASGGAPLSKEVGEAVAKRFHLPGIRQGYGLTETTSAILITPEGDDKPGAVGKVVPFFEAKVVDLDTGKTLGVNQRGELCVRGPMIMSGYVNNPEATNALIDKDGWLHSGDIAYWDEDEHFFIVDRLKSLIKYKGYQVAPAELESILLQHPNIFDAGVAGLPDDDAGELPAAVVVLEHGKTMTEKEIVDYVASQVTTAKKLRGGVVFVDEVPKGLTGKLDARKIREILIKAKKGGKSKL
Procedure, shortened: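 Purified P. pyralis luciferase at 10 nM in 50 mM Tris Acetate (final), luminescence read within 5 minutes of enzyme addition to compounds. Activity normalised to PTC124 versus DMSO; concentration-response curves classed by r2, magnitude and activity.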
Potency is the fitted concentration of half-maximal effect.

**Q.** CC(=O)OCC(=O)[C@@]1(O)[C@H](OC(C)=O)C[C@H]2[C@@H]3CCC4=CC(=O)C=C[C@]4(C)[C@@]3(F)[C@@H](O)C[C@@]21C was tested. Which Potency did it give?
**A.** inactive

**Q.** With C[C@@H](C1=C(CCN(C)C)Cc2ccccc21)c1ccccn1 as the compound, how does the Potency read?
**A.** inactive

**Q.** How did the Potency turn out when O=C1NC2CCCCN2C12CCN(CCCN1c3ccccc3CCc3ccc(Cl)cc31)CC2 (stereo unspecified) was run?
**A.** inactive

**Q.** With O=C1CC[C@H](C(=O)N2CCCCC2)N1 as the compound, how does the Potency read?
**A.** inactive

**Q.** CC(=O)Oc1ccc(C2(c3ccc(OC(C)=O)cc3)Oc3ccccc3NC2=O)cc1 was tested. Which Potency did it give?
**A.** inactive

**Q.** For CCOC(=O)Cn1cccc1-c1nc(-c2ccc(OC)cc2)c(-c2ccc(OC)cc2)s1, which Potency is on record?
**A.** inactive

**Q.** With C[N+]1(C)CCC(OC(=O)C(O)(c2ccccc2)C2CCCC2)C1 (stereo unspecified) as the compound, how does the Potency read?
**A.** inactive

**Q.** For O=C(COCCOCCOCC(=O)Nc1c(I)cc(I)c(C(=O)O)c1I)Nc1c(I)cc(I)c(C(=O)O)c1I, which Potency is on record?
**A.** inactive

**Q.** How did the Potency turn out when Cc1ccc2c(Cl)cc(Cl)c(O)c2n1 was run?
**A.** inactive

**Q.** Which Potency does the source give for O=C1CC2(CCCC2)CC(=O)N1CCNCC1COc2ccccc2O1 (stereo unspecified) here?
**A.** inactive

**Q.** With N#C/C(=C1/SC[C@@H](c2ccc(Cl)cc2Cl)S1)n1ccnc1 as the compound, how does the Potency read?
**A.** inactive

**Q.** How did the Potency turn out when Cc1cc(O)c2c(O)c3c(O)cccc3cc2c1 was run?
**A.** inactive

**Q.** How did the Potency turn out when CC(COc1ccccc1)NN (stereo unspecified) was run?
**A.** inactive

**Q.** CC(C(=O)O)c1ccc(/C=C2\CCCCC2=O)cc1 (stereo unspecified) was tested. Which Potency did it give?
**A.** 16.1 µM (active)

**Q.** How did the Potency turn out when CN1CCC(=C2c3ccccc3CCc3cccnc32)CC1 was run?
**A.** inactive

**Q.** For CCOc1ccc(NS(=O)(=O)c2ccc(N)cc2)nn1, which Potency is on record?
**A.** inactive

**Q.** For CC(C)=CCC/C(C)=C/CC/C(C)=C/CCC(=O)OC/C=C(\C)CCC=C(C)C, which Potency is on record?
**A.** inactive

**Q.** Which Potency does the source give for CCN1CCN(c2cc(-c3ccc(F)cc3)c3c(n2)CCCCCC3)CC1 here?
**A.** inactive

**Q.** For O=C(NN1CCCC1)NS(=O)(=O)c1ccc(Cl)cc1, which Potency is on record?
**A.** inactive

**Q.** How did the Potency turn out when CCCCCC(=O)O[C@]1(C(C)=O)CC[C@H]2[C@@H]3CCC4=CC(=O)CC[C@]4(C)[C@H]3CC[C@@]21C was run?
**A.** inactive

**Q.** For OCCc1ccccc1, which Potency is on record?
**A.** inactive
